Screening data (PubChem)
GALK inh: qHTS Assay for Inhibitors of Human Galactokinase (GALK). P51570. Purified GALK, Kinase-Glo residual ATP luminescence. Potency, µM (highest dose often 57.5 µM), for the others: at the highest dose activity change, negative = inhibition, actives largely listed as inhibitors. actives 0.007% (n = 270,000); further: potency means the concentration at half of the fitted maximal effect
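GALK at 5 nM final was combined with compound, 35 uM ATP and 100 uM galactose in HEPES pH8.0 with MgCl2 and DTT. The reaction ran one hour at room temperature before luminescent ATP detection.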
PLK1 PBD block: qHTS for Inhibitors of PLK1-PDB (polo-like kinase 1 - polo-box domain): Primary Screen; actives 2.8% (n = 360,000); Plk1 PBD binding of FITC phosphopeptide, fluorescence polarization; Potency, µM, without a hit: max response, negative = inhibition, actives largely listed as inhibitors; Serine/threonine-protein kinase PLK1 (Homo sapiens), P53350; further: potency means the concentration at half of the fitted maximal effect; series mostly up to about 57 µM; nearly all actives have a fitted effect of over 65% in size
USP2a block: qHTS Assay for Inhibitors of Ubiquitin-specific Protease USP2a Using CHOP2 as the Reporter; actives 0.01% (n = 330,000); Ubiquitin carboxyl-terminal hydrolase 2 (Homo sapiens), O75604; Potency, µM (highest dose often 38.3 µM), for inactives: top-dose activity change, negative = inhibition, hits mostly inhibitors; USP2 core, Ub-CHOP2 coupled fluorogenic reporter, 485/531;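 further: potency means the concentration at half of the fitted maximal effect; plate controls were DMSO wells for no effect and full inhibition by NEM control for full effect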
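USP2 core (10nM final) preincubated 30min RT with compound in 20mM Tris-HCl pH 8.0, 2mM CaCl2, 2mM beta-mercaptoethanol, 0.05% CHAPS; 25nM Ub-CHOP2 plus 25nM reporter substrate added, fluorescence (Ex485/Em531) read after 60min.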
VDR inh: Inhibitors of the vitamin D receptor (VDR): qHTS; actives 0.93% (n = 400,000); AID 504847, 2011; Potency, µM, inactives show max response, negative = inhibition, usual class: inhibitors; VDR-SRC2-3 peptide fluorescence polarization, 2 h; Vitamin D3 receptor (Homo sapiens), P11473; further: potency means the concentration at half of the fitted maximal effect
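Measured by FP: displacement of SRC2-3 coactivator peptide from VDR by library compounds, following a two-hour ambient incubation.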
Coupling enz: qHTS Assay for Inhibitors of Fructose-1,6-bisphosphate Aldolase from Giardia Lamblia: Coupling assay counterscreen | activity change, negative = inhibition, % at 58.2 µM, hits read low | AID 2472, 2010 | actives 0.67% (n = 290,000) | coupling enzyme system counterscreen, AmpLite Red fluorescence; in the data active means activity change below about -30%
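Counterscreen of the coupled detection system alone, without aldolase: glyceraldehyde-3-phosphate coupling enzymes plus AmpLite Red readout. Compounds at 57.5 uM final, 10 min RT preincubation, 20 min RT reaction, fluorescence 525/598 nm.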
USP1-UAF1 inh: Inhibitors of USP1/UAF1: Primary Screen. Ubiquitin carboxyl-terminal hydrolase 1 (Homo sapiens), O94782. recombinant USP1/UAF1, Ub-Rhodamine cleavage fluorescence. Potency, µM (doses to about 57.1 µM), inactives show at the top dose activity change, negative = inhibition, usual class: inhibitors. actives 0.23% (n = 390,000); further: potency means the concentration at half of the fitted maximal effect; nearly all actives have a fitted effect of over 60% in size
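In this screen, compounds sit with the deubiquitinase complex (1nM) for 15 min at room temperature before Ub-Rho is added at 150nM final. Fluorescence rise is then followed for 6 reads every 60 seconds.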
* marks the source's active call; other numbers are inactive results; ? = inconclusive; · = not tested or not shown. In the library only some 3.2% were active in any assay of this set; here they are far more common. Unless noted, the call rests on the fitted dose curve; in most records, active means well fitted curve in the direction sought with a large enough effect; inconclusive means small, poorly fitted or top-dose-only effect, or another doubt; inactive means no such curve, though single readings can be large; an effect the other way counts as inactive or inconclusive. Unless noted, on the % scale 0 is the no-effect control and ±100 the full control effect.

SMILES	GALK inh	PLK1 PBD block	USP2a block	VDR inh	Coupling enz	USP1-UAF1 inh
O=C(Nc1ccc2oc(-c3ccccc3F)nc2c1)c1ccc2c(c1)OCCO2	-2%	-6%	1%	0%	1	-19%
O=C(Oc1ccc(N(Cc2cccs2)C2=NS(=O)(=O)c3ccccc32)cc1)c1ccco1	-2%	-4%	0%	9%	0	-17%
CCN1CCCC1CNCC(O)COc1ccc(C(C)(C)C)cc1C (stereo unspecified)	0%	?	1%	-3%	2	-14%
COC(=O)C1(C)NC(c2ccccc2C)C2C(=O)N(c3ccc(F)cc3)C(=O)C21 (stereo unspecified)	1%	30µM*	0%	-23%	0	-21%
Cn1nc(C(=O)O)c(=O)n(C)c1=O	·	27µM*	·	-23%	·	-9%
O=[N+]([O-])c1ccc2c(c1)[nH]c(=S)n2-c1ccccc1	0%	6µM*	1%	-12%	-5	5%
CCCCN(C(=O)COc1ccc(F)cc1)c1c(N)n(CC(C)C)c(=O)[nH]c1=O	·	-6%	·	·	·	-23%
C[C@@H]1CN(S(=O)(=O)C(C)(C)C)[C@@H](CCO)/C1=C\c1ccccc1	·	-12%	·	-6%	·	-21%
O=C(CSc1nnc2c(n1)[nH]c1ccc(F)cc12)Nc1ccccc1F	-2%	-4%	2%	5%	5	-11%
COc1ccc(Br)cc1S(=O)(=O)Nc1ncccc1C	6%	30µM*	-6%	0%	-10	-17%
COc1cc(NC(=S)Nc2cccnc2)cc(OC)c1OC	-1%	-7%	1%	-1%	0	3%
COc1ccccc1-c1cc(C(=O)Nc2sc3c(c2C#N)CCC(C)C3)c2ccccc2n1 (stereo unspecified)	-5%	27µM*	0%	-7%	-2	-5%
COc1cc(C(=S)N2CCC(C(N)=O)CC2)ccc1O	-1%	27µM*	-2%	-22%	3	-20%
COc1ccc(OC)c(S(=O)(=O)Nc2cccc3c(O)cccc23)c1	·	-3%	·	-12%	·	-29%
Cc1cccnc1NCc1ccc(O)c2ncccc12	4%	19µM*	2%	-23%	3	-8%
[C-]#[N+]/C(C#N)=C\c1cc(C(C)(C)C)c(O)c(C(C)(C)C)c1	·	·	·	·	5	·
COc1ccc2c(c1)c(CC(=O)Nc1cc(C)c(OC)c(C)c1)c(C)n2C(=O)c1ccc(Cl)cc1	·	·	·	-30%	·	-17%
Cc1ccc2c3c1C1(C(=O)N3C(C)(C)CC2C)C(C#N)=C(N)Oc2cc(O)ccc21 (stereo unspecified)	0%	?	-1%	4%	0	?
Cc1cccc(N2C(S)=C(C#N)C(=O)NC2c2ccco2)c1 (stereo unspecified)	6%	?	-1%	28µM*	11	-17%
COc1ccc(C[C@@H]2OC3(C=CC(=O)C=C3)O[C@H]2Cc2ccc(OC)cc2)cc1	·	?	·	?	·	-22%
C/C(=N\NC(N)=S)C1=CCC2C3CC[C@H]4CC(O)CC[C@]4(C)C3CC[C@]12C (stereo partly specified)	-2%	17µM*	2%	?	0	-24%
O=C(c1ccc(Cl)cc1)N(Cc1ccco1)Cc1ccco1	·	·	·	-3%	·	-23%
COc1c(C)cc(Br)cc1C(=O)NC(=S)Nc1ccc(Cl)c(C(=O)O)c1	0%	17µM*	1%	-16%	10	-8%
CC(=NNS(=O)(=O)c1cccc([N+](=O)[O-])c1)c1ccc(-n2ccnc2)cc1	·	19µM*	-7%	-22%	·	-2%
CC(=O)NC(Cc1ccccc1)C(=O)NC1CCN(C(=O)c2ccc([N+](=O)[O-])cc2)CC1 (stereo unspecified)	0%	3.4µM*	1%	-18%	0	-6%
CCc1ccccc1NC(=S)Nn1cnnc1	-9%	·	-1%	·	·	·
